Results reported in the supplement of paper PMC6555819.

Assays:
Test in all cases: PBM binding z-score (relative to random genomic background probes); higher = stronger binding; sequences stand for … in GC…GCGATTGACAGCGTAGAATGAAGG
[1] = test system: PPARg:RXRa DBDmut IVT, anti-RXR (DBD mutation: RXRa K156A/R161A, NR concentration 270 nM, RXRa partner concentration 90 nM)
Method in brief: (§1)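 Antibodies against each partner of ligand-free nuclear receptor dimers (one per run) detected binding on custom Agilent 4×180K protein-binding microarrays after 1 h incubation. The double-stranded probes had 34-nt variable regions carrying direct-repeat seeds, single-nucleotide variants, half-site ablations and random human genomic background sequences. Binding z-scores, from regression-normalized fluorescence, use the random background probes as reference.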

[2] = test system: PPARg:RXRa IVT, anti-PPARg (NR concentration 270 nM, RXRa partner concentration 90 nM)
Method in brief: as §1

[3] = test system: PPARg DBDmut:RXRa IVT, anti-PPARg (DBD mutation: PPARg1 K132A/R137A, NR concentration 270 nM, RXRa partner concentration 90 nM)
Method in brief: as §1

[4] = test system: PPARg DBDmut IVT, anti-PPARg (DBD mutation: PPARg1 K132A/R137A, NR concentration 270 nM)
Method in brief: as §1

[5] = test system: PPARg homodimer (NR concentration 180 nM)
Method in brief: as §1

[6] = test system: PXR:RXRa (NR concentration 270 nM, RXRa partner concentration 90 nM)
Method in brief: as §1

[7] = test system: PXR homodimer (NR concentration 270 nM)
Method in brief: as §1

[8] = test system: RARa:RXR (NR concentration 270 nM, RXRa partner concentration 90 nM)
Method in brief: as §1

[9] = test system: RARa homodimer (NR concentration 270 nM)
Method in brief: as §1

[10] = test system: RARb:RXRa (NR concentration 270 nM, RXRa partner concentration 90 nM)
Method in brief: as §1

[11] = test system: RARb homodimer (NR concentration 270 nM)
Method in brief: as §1

[12] = test system: RARg:RXRa (NR concentration 270 nM, RXRa partner concentration 90 nM)
Method in brief: as §1

[13] = test system: RARg homodimer (NR concentration 270 nM)
Method in brief: as §1

[14] = test system: RXRa DBDmut IVT, anti-RXR (DBD mutation: RXRa K156A/R161A, NR concentration 90 nM)
Method in brief: as §1

[15] = test system: RXRa homodimer (NR concentration 180 nM)
Method in brief: as §1

[16] = test system: THRa:RXRa (NR concentration 90 nM, RXRa partner concentration 90 nM)
Method in brief: as §1

[17] = test system: THRa homodimer (NR concentration 90 nM)
Method in brief: as §1

[18] = test system: VDR homodimer (NR concentration 270 nM)
Method in brief: as §1

Sequence	PBM binding z-score [1]	PBM binding z-score [2]	PBM binding z-score [3]	PBM binding z-score [4]	PBM binding z-score [5]	PBM binding z-score [6]	PBM binding z-score [7]	PBM binding z-score [8]	PBM binding z-score [9]	PBM binding z-score [10]	PBM binding z-score [11]	PBM binding z-score [12]	PBM binding z-score [13]	PBM binding z-score [14]	PBM binding z-score [15]	PBM binding z-score [16]	PBM binding z-score [17]	PBM binding z-score [18]
ATCTCTATGTAACAAGTTCAGTGAAAGAGAGGAC	-0.367	0.29	1.13	0.92	0.596	1.35	1.37	0.511	0.404	1.08	1.49	0.833	1.3	0.923	0.533	0.782	0.323	2.17
TCATATAGGTAAAGGGTGAAAGTCGGTGTGGTAA	4.48	4.59	0.928	1.03	1.99	1.31	0.961	2.03	2.05	1.46	1.59	1.09	0.514	1.84	2.24	1.19	0.771	0.649
CCTTACGGGTCACTGTCAGGTTATAGCATTTGGA	3.32	3.7	0.509	-0.255	3.86	3.99	-0.056	4.71	1.03	3.87	3.14	5.51	4.38	1.75	4.49	3.83	0.905	1.41
TATTGTAGATCAACAGGAGGTTAAGAAAGATCGA	0.634	1.7	1.31	1.13	0.72	0.93	0.0451	0.904	0.431	0.665	0.682	1	0.791	-0.715	0.924	1.23	-0.471	0.107
CGTCCAACGTCAGAGAGGTCAGTGAATGCCGAGT	0.129	0.706	-0.788	-0.969	1.24	2.74	0.717	2.53	0.224	2.92	3.88	2.75	3.06	0.53	2.32	2.39	0.645	1.67
GCTTGTCGATCAAGGTTAAGAAAGACTAAGCTAA	-0.33	0.582	0.163	0.0381	-0.626	0.592	-0.652	0.89	-0.654	0.682	0.0989	0.457	0.385	-0.057	0.794	1.68	-0.268	-0.484
ACTAGCAGGCCAAGGGTTACTCAAGATTAGTCCG	0.518	2.14	-0.596	-0.597	0.215	0.27	-0.411	1.05	-0.361	0.894	0.787	0.885	0.852	-0.129	1.08	0.78	-0.538	-0.236
AGAATGAGGTTACCTAAGATCAGGGAAACGCTTG	2.92	2.93	1.22	0.151	1.06	1.67	0.241	2.62	-0.231	1.95	0.84	2.05	1.65	0.932	2.66	3.93	1.05	0.305
TCTGCTAGGTCAGTTGCTCAGCTAACGAGCTGCC	2.23	2.17	-0.136	0.103	-0.987	-0.163	-1.12	-0.122	-1.62	2.9	1.89	2.18	3.06	0.567	0.527	1.01	-0.484	-0.87
CCTACCGGGCCATCAGGTCATTGATATCAACGTT	0.52	1.97	-0.847	-0.348	1.25	1.64	0.864	1.95	0.127	2.21	2.68	2.12	2.18	-0.283	1.28	3.19	3.37	1.78
ACTAGCAGGCCAAGTTTGGGTCACTTAAACAAAG	0.815	1.34	-0.398	-0.134	0.336	0.603	-0.404	1.6	-0.389	1.91	2.22	2.2	1.45	0.0842	0.809	2.58	1.22	0.22
CGAGCTAGGTCAAGGACAGTGAATCTCCGCACGC	3.38	2.99	-0.96	-1.07	1.61	1.01	-0.22	2.02	0.121	3.74	2.95	3.8	4.67	1.27	2.28	3.02	1.62	-0.0669
GCTAGCAGGCCATTTGGGCCACTCAATGACGGGC	0.571	0.308	-1.6	-2.1	-1.14	-0.943	-1.18	-1.05	-0.661	-0.143	-0.576	-0.489	0.0153	-0.353	-0.706	-0.537	-1.01	-0.669
AGTCAAAGTTCAGGACGAGGTAACGTAAAGCACG	-0.443	2.06	0.129	0.321	1.91	2.94	0.827	2.8	0.702	4.26	3.25	4.81	4.53	2.83	2.9	3.87	1.81	2.08
CCTACTGGGCTAAAAAGGTCATTGATGCCGATAA	2.24	2.86	-0.829	-0.574	2.32	4.35	1.23	4.77	0.346	3.82	4.14	4.08	3.54	0.543	4.39	3.01	0.22	2.22
TCTTGTAGATCAAGCCGGTTAAGAAAGCCTGAGT	1.95	0.218	-0.157	-0.013	0.0807	0.392	0.0295	0.402	-0.0189	0.123	0.000492	-0.162	-0.393	0.918	0.161	-0.0654	-0.203	0.0355

Sequence	PBM binding z-score [1]	PBM binding z-score [2]	PBM binding z-score [3]	PBM binding z-score [4]	PBM binding z-score [5]	PBM binding z-score [6]	PBM binding z-score [7]	PBM binding z-score [8]	PBM binding z-score [9]	PBM binding z-score [10]	PBM binding z-score [11]	PBM binding z-score [12]	PBM binding z-score [13]	PBM binding z-score [14]	PBM binding z-score [15]	PBM binding z-score [16]	PBM binding z-score [17]	PBM binding z-score [18]
ACTAGCAGGCCAAGTTTCGGTCACTCAAACAAAG	0.73	0.753	-0.762	-0.738	-0.0877	-0.355	-0.0865	0.0207	-0.205	1.56	1.95	1.68	1.53	0.194	-0.395	0.604	0.212	-0.0934
ACAGACAGGTGAGTGAAGGTAACTTAGCTGGACG	0.507	0.549	-0.0823	-0.397	0.206	-0.213	-0.19	0.132	-0.0854	0.486	-0.0414	0.357	0.463	-0.514	0.233	1.46	-0.186	-0.226
ATCGAAAGGTCGAACGTGAGTATACCCACCCGAA	0.292	1.49	1.19	0.459	1.65	2.61	0.229	2.83	0.171	3.75	2.3	3.98	3.79	1.83	4.08	1.89	-0.12	0.989
TCGGCTAGGTCAGTTGGTCAGCTAACGAGCTGCC	1.62	1.9	-0.718	-0.778	0.3	0.186	-0.113	0.266	-0.561	3.52	2.79	2.88	3.91	0.368	0.942	1.14	-0.051	-0.233
CGAACTAGGTCAGAACATGACAGTGAAGGATGAT	6.77	7.31	2.34	1.77	1.17	0.243	-0.286	0.937	0.0136	2.58	1.74	2.34	2.89	0.671	1.33	1.24	0.0482	0.133
TCATATAGGGAATACAGGTGAAAGTCGGCATCTA	3.35	2.3	1.03	1.07	1.14	0.862	0.632	1.2	1.4	0.823	0.795	0.472	0.506	1.68	1.24	0.864	0.624	0.435
TGTCAAAGTTCAAAGGCAACGTAAGTATCCACAC	-0.195	3.82	1.26	1.83	3.71	4.86	2.97	3.97	1.3	4.97	3.66	5.59	5.84	4.29	5.06	2.12	-0.708	4.02
CCTAGCAGGCCAATCTGGTTCACTCAAGGCTTGA	1.85	0.21	-1.28	-0.685	-0.281	0.784	-0.545	0.161	-0.882	0.201	0.26	-0.172	-0.0939	0.398	-0.304	1.38	-0.212	0.42
GCACCAAGGTGAATAGGTCGTTGATGAGTAGGCG	2.07	2.2	-0.106	-0.894	1.01	0.721	-0.261	1.6	-0.487	1.93	1.77	2.42	1.1	0.00127	1.77	1.63	0.229	-0.0787
ACTAGCAGACCAAGGGTCACTCAAGATTAGTCCG	0.108	1.84	0.151	-0.38	1.55	2.8	-0.1	3.46	1.31	3.28	3.58	3.6	3.3	0.335	3.57	2.42	-0.116	1.2
TCGAGTAGGTTAGTCTGGGCATTCAGCCAACATA	1.92	1.79	-0.593	-0.623	-0.00252	-0.302	-0.724	-0.271	-0.668	-0.185	-0.367	-0.389	-0.417	-0.133	-0.273	0.0539	-0.454	-0.466
CCTATTAGTTTACCATAAGGGCAACCGAAGCTCG	0.246	0.459	0.256	1.25	1.47	0.681	1.08	0.819	1.51	1.6	1.96	1.14	1.1	0.915	0.566	2.06	1.39	1.03
GATACAGGGTCAAGGCCACAGTACGCGTATTGAT	2.24	4.31	0.644	0.508	2.25	4.14	0.451	4.64	0.787	4.67	3.85	5.44	5.11	2.15	5.9	3.69	1.85	1.84
CAAACTAAGTCACGAAAGGTCAAAGTCGAATGAC	2.8	3.64	0.905	0.93	3.63	6.08	2.1	6.41	1.43	4.83	5.04	6.02	5.67	0.992	6.79	4.42	1.2	2.58
CTCGAAGGGTCGTGCTCAGGTGAGTATACCAAAC	-0.253	0.525	-0.515	0.0417	0.506	1.37	-0.509	2.56	-0.561	2.31	1.59	3.39	2.01	1.01	2.52	3.65	0.851	0.628
